We go through 25 compounds from PubChem BioAssay (NCATS).

Results filed as inconclusive are left out. Where a call stands in place of a potency, no number is given. Values without a mark were called inactive. Calls of active or inactive are those of the source. Calls follow the shape of the dose curve; as a rule, active = well fitted inhibition curve with a large enough effect; inconclusive = small, poorly fitted or top-dose-only effect; inactive = flat fitted curve, though single readings scatter.

This experiment can be described thus: Primary qHTS for inhibitors of nuclear receptor binding SET domain protein 2 (NSD2) in an isogenic RCH-ACV NSD2 p.E1099K mutant (9B) (AID 1645876). Also: nearly all actives have a fitted effect of over 70% in size. The conditions noted are these: RCH-ACV (leukaemia line) NSD2 E1099K (9B) viability, CellTiter-Glo, 72 h; series mostly up to 44.9 µM.
As to `COCC1OC(OC(C)(C)C2CCC3(C)C=C(C4CCC5C4(C)CC(O)C4OC(C(C)(C)O)CCC45C)CCC3O2)C(NC(C)=O)C(O)C1O` (stereo not given), the Potency entry is “inactive”.
On to `CC(C)(CC(=O)N1CCCC1)NCC(=O)N1C[C@@H](F)C[C@H]1C#N`, for which the Potency entry is “inactive”.
In the case of `C=C(C)[C@@H]1CC[C@]2(C(=O)O)CC[C@]3(C)C(CCC4[C@]5(C)C(CC[C@]43C)C(C)(C)[C@@H](O)[C@@H]5C(=O)O)C12` (stereo not given in full), the Potency result was “inactive”.
The same measure, in the same setting: then `C/C1=C\CC(C)(C)/C=C/C/C(C(=O)O)=C/CC1`, with “inactive”; and `C[C@H]1CCN2C[C@]34C[C@@]5(C(=O)Nc6c5ccc5c6OC=CC(C)(C)O5)C(C)(C)C3C[C@]12C(=O)N4C` (stereo not given in full), with “inactive”.
In the case of `COc1ccc(/C=C/C(=O)O[C@@H]2[C@@H](O)[C@@H](O)[C@H](O[C@H]3[C@@H]4C=CO[C@@H](O[C@@H]5O[C@H](CO)[C@@H](O)[C@H](O)[C@H]5O)[C@@H]4[C@@]4(CO)O[C@@H]34)O[C@H]2C)cc1`, the Potency result is “inactive”.
On the same count and under the same terms, under `CCC(C)/C=C(C)/C=C/C1=CC2=C(Cl)C(=O)C(C)(OC(C)=O)C(=O)C2=CN1CCCCC(N)C(=O)O` (stereo not given) stands “inactive”.
As for `COc1cccc(C)c1C(=O)O[C@@H]1C[C@H](O[C@H]2[C@H](O)C[C@H](O[C@@H]3CCC[C@H]4[C@H]3C=C[C@@H]3CCCC/C=C/[C@H]5C=C(C(=O)O)[C@@H](C)C[C@@]56OC(=O)C(=C6O)OC(=O)[C@@]34C)O[C@@H]2C)O[C@H](C)[C@H]1O`, the activity change, negative = viability loss is -5.35% [at 9.23 µM].
`CC(=O)O[C@H]1C[C@@H](O)C(C)(C)C2C[C@@H](OC(C)=O)[C@@]3(C)C4=CCC(C(CO)CC(O)C5OC5(C)C)[C@]4(C)CCC3[C@]21C` (stereo not given in full): the Potency result is “inactive”.
Consider `C/C=C(\C)C(=O)OC[C@H]1O[C@H](O[C@H]2O[C@H](CO)[C@@H](O)[C@H](O)[C@H]2O[C@@H]2O[C@H](CO)[C@@H](O)[C@H](O)[C@H]2O)[C@H](O[C@@H]2O[C@H](CO)[C@@H](O)[C@H](O)[C@H]2O)[C@@H](O)[C@@H]1O`, for which the Potency result is “inactive”.
Take `CC1=C2CC(O)(C(C)(C)O)C(O[C@@H]3O[C@H](CO)[C@@H](O)[C@H](O)[C@H]3O)CC(C)C2CC1=O` (stereo not given in full): the Potency result was “inactive”.
Take `CC1(C)C[C@@H]2[C@H](C1)[C@@]1(C)C[C@]13C(O)OC[C@]3(O)[C@H]2O` (stereo not given in full): the Potency result was “inactive”.
The same measure, in the same setting: under `C/C(=C\CCC(C)CCO)C(=O)OC[C@H]1O[C@@H](O[C@@H]2OC=C(C(=O)O)[C@H]3CC[C@](C)(O)[C@@H]23)C(O)[C@@H](O)C1O` (stereo not given in full) stands “inactive”.
Still for that read-out and setting: under `OC[C@@]1(O)CO[C@@H](OC[C@H]2O[C@@H](OCc3ccccc3)[C@H](O)[C@@H](O)[C@@H]2O)[C@@H]1O` stands “inactive”.
On to `O=C(OC1C=C(CO)C2C(OC3OC(CO)C(O)C(O)C3O)OC=CC12O)c1ccc(O)cc1` (stereo not given), for which the Potency entry is “inactive”.
Still for that read-out and setting: under `COC(=O)C1=COC(O[C@@H]2O[C@H](CO)[C@@H](O)[C@H](O)[C@H]2O)C2C(C)C(=O)CC12` (stereo not given in full) stands “inactive”; under `C=CC(C)(O)CC/C=C(\C)C(=O)O[C@@H]1[C@@H](O)[C@H](OC(C)(C=C)CC/C=C(\C)C(=O)O)O[C@H](CO)[C@H]1OC(=O)/C(C)=C/CCC(C)(O)C=C` (stereo not given in full), “inactive”; under `COC(=O)C1=COC(O[C@@H]2O[C@H](CO)[C@@H](O)[C@H](O)[C@H]2O)[C@@H]2[C@@](C)(O)[C@@H](OC(=O)/C=C/c3ccccc3)C[C@]12O` (stereo not given in full), “inactive”.
In the case of `C[C@]1(O)CC[C@@H]2C(C(=O)O)=CO[C@@H](O[C@@H]3O[C@H](COC(=O)/C=C/c4ccc(O)c(O)c4)[C@@H](O)[C@H](O)[C@H]3O)[C@@H]21`, the Potency entry is “inactive”.
Turning to `CC1(C)CC[C@]2(C(=O)O[C@@H]3O[C@H](CO)[C@@H](O)[C@H](O)[C@H]3O)CC[C@]3(C)C(=CCC4[C@@]5(C)C[C@H](O)[C@H](O[C@@H]6OC[C@@H](O)[C@H](O)[C@H]6O)[C@@](C)(CO)C5CC[C@]43C)C2C1` (stereo not given in full), the activity change, negative = viability loss was 1.45% [at 9.23 µM].
As for `CC1=CC2=C(C)C(=O)[C@](C)(O)[C@H](O)C2=CO1`, the Potency entry is “inactive”.
Consider `O=C(/C=C/c1ccc(O)cc1)O[C@H]1[C@H](OC2CCCCC2O)O[C@H](CO)[C@@H](O)[C@@H]1O` (stereo not given in full), for which the Potency result was “inactive”.
`COC(=O)c1c(CC=C(C)C)c(OC2OC(CO)C(O)C(O)C2O)c2ccccc2c1OC1OC(CO)C(O)C(O)C1O` (stereo not given): the Potency entry was “inactive”.
Still for that read-out and setting: then `CC1CC(O)/C=C/C(O)/C=C\C(=O)O1` (stereo not given), with “inactive”.
Same read-out and setting: under `COC(=O)[C@]1(C)CCC[C@@]2(C)[C@@H]3CC[C@@H]4C[C@@]3(CC[C@@H]21)C[C@H]4C(=O)O` stands “inactive”.
